Experimental data taken from PubChem BioAssay (NCI).
This is part of a sample that, as a whole, favours compounds with a hit. Of some 83,000 tested, about 20% had one in any assay.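 Method: cells in 96-well plates; compound added at one concentration; 48 h incubation; percent growth measured; values under 10 scored active.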 Calls of active or inactive are those of the source.

Key:
Experiment in all cases: NCI-60 one-dose screen, 48 h (100 = growth as untreated, 0 = no growth, -100 = all killed)
Details in all cases: 10 µM unless noted
EKVX NSCLC = tested on: EKVX NSCLC
SN12C renal = tested on: SN12C renal
UO-31 renal = tested on: UO-31 renal
TK-10 renal = tested on: TK-10 renal
CAKI-1 renal = tested on: CAKI-1 renal
A498 renal = tested on: A498 renal
CCRF-CEM leukemia = tested on: CCRF-CEM leukemia
MOLT-4 leukemia = tested on: MOLT-4 leukemia
SR leukemia = tested on: SR leukemia
RPMI-8226 leukemia = tested on: RPMI-8226 leukemia
OVCAR-8 ovarian = tested on: OVCAR-8 ovarian
OVCAR-5 ovarian = tested on: OVCAR-5 ovarian
OVCAR-4 ovarian = tested on: OVCAR-4 ovarian
SK-OV-3 ovarian = tested on: SK-OV-3 ovarian
IGROV1 ovarian = tested on: IGROV1 ovarian
HS 578T breast = tested on: HS 578T breast
NCI/ADR-RES ovarian = tested on: NCI/ADR-RES ovarian
T-47D breast = tested on: T-47D breast
ACHN renal = tested on: ACHN renal
OVCAR-3 ovarian = tested on: OVCAR-3 ovarian

Measured: growth

O=[N+]([O-])c1ccc(O)c2ncccc12
inactive: EKVX NSCLC 26.2% | SN12C renal 42.1% | UO-31 renal 31.4% | TK-10 renal 55.6% | CAKI-1 renal 30.5% | A498 renal 55.7% | CCRF-CEM leukemia 17.7% | MOLT-4 leukemia 19.9% | SR leukemia 14.6% | RPMI-8226 leukemia 22.1% | OVCAR-8 ovarian 16.9% | OVCAR-5 ovarian 40.1% | OVCAR-4 ovarian 40.8% | SK-OV-3 ovarian 58.7% | IGROV1 ovarian 23.6% | HS 578T breast 47.3% | NCI/ADR-RES ovarian 15.5% | T-47D breast 25.9%

O=C(N/N=C/c1ccco1)c1[nH]c2ccc(Br)cc2c1-c1ccccc1
active: RPMI-8226 leukemia 8.9% | OVCAR-8 ovarian 5.2%
inactive: EKVX NSCLC 37.9% | SN12C renal 38.1% | UO-31 renal 38.6% | TK-10 renal 98.7% | ACHN renal 29.3% | CCRF-CEM leukemia 15.6% | MOLT-4 leukemia 15.8% | SR leukemia 11.2% | OVCAR-5 ovarian 36.7% | OVCAR-4 ovarian 58.5% | SK-OV-3 ovarian 36.1% | IGROV1 ovarian 18.5% | OVCAR-3 ovarian 21.5% | HS 578T breast 31.6% | NCI/ADR-RES ovarian 20.5% | T-47D breast 60.7%

CCCC(=O)NC(c1cccc(N(C)C)c1)c1cc(C)c2cccnc2c1O (centres undefined)
active: OVCAR-3 ovarian 8.33%
inactive: EKVX NSCLC 73.8% | SN12C renal 78.2% | UO-31 renal 31.9% | TK-10 renal 84.9% | CAKI-1 renal 48.3% | CCRF-CEM leukemia 24.1% | MOLT-4 leukemia 22.9% | SR leukemia 21.7% | RPMI-8226 leukemia 63.8% | OVCAR-8 ovarian 44% | OVCAR-5 ovarian 87.4% | OVCAR-4 ovarian 53.1% | SK-OV-3 ovarian 56.5% | IGROV1 ovarian 40% | HS 578T breast 71.4% | NCI/ADR-RES ovarian 22.6% | T-47D breast 56.6%

CN(C)c1ccc(/C=C2\Cc3c(F)ccc(Br)c3C2=O)cc1
inactive: EKVX NSCLC 80.5% | SN12C renal 98.2% | UO-31 renal 77% | TK-10 renal 140% | CAKI-1 renal 82% | CCRF-CEM leukemia 94.2% | MOLT-4 leukemia 97.7% | SR leukemia 76% | RPMI-8226 leukemia 93.1% | OVCAR-8 ovarian 96.5% | OVCAR-5 ovarian 107% | OVCAR-4 ovarian 35.9% | SK-OV-3 ovarian 97.7% | IGROV1 ovarian 56.5% | OVCAR-3 ovarian 101% | HS 578T breast 92.2% | NCI/ADR-RES ovarian 91% | T-47D breast 54.2%

CCCC(=O)NC(c1ccc2c(c1)OC(F)(F)O2)c1cc(C)c2cccnc2c1O (centres undefined)
active: UO-31 renal 6.46% | A498 renal 6.01% | CCRF-CEM leukemia 9.16% | SK-OV-3 ovarian 9.65%
inactive: EKVX NSCLC 23.1% | SN12C renal 19.4% | TK-10 renal 54.8% | CAKI-1 renal 12.8% | MOLT-4 leukemia 15.3% | SR leukemia 13% | RPMI-8226 leukemia 29.1% | OVCAR-8 ovarian 14.3% | OVCAR-5 ovarian 42% | OVCAR-4 ovarian 33.7% | IGROV1 ovarian 12.7% | OVCAR-3 ovarian 24.8% | HS 578T breast 38.5% | NCI/ADR-RES ovarian 18.8% | T-47D breast 23.9%

Nc1cc(-c2c[nH]c3ccc(Cl)cc23)nc2cc(-c3c[nH]c4ccc(Cl)cc34)nn12
inactive: EKVX NSCLC 54.4% | SN12C renal 70.8% | UO-31 renal 61.3% | TK-10 renal 66.2% | ACHN renal 24.3% | A498 renal 32.2% | CCRF-CEM leukemia 42% | MOLT-4 leukemia 33.3% | SR leukemia 10.1% | RPMI-8226 leukemia 59.4% | OVCAR-8 ovarian 70.7% | OVCAR-5 ovarian 59.7% | OVCAR-4 ovarian 58.6% | IGROV1 ovarian 41.7% | OVCAR-3 ovarian 75.9% | HS 578T breast 74.3% | NCI/ADR-RES ovarian 60.4% | T-47D breast 51.6%

[Cl][Ru].c1ccc(-c2cc(-c3ccccn3)nc(-c3ccccn3)c2)cc1.c1ccc(-c2ccnc3c2ccc2c(-c4ccccc4)ccnc23)cc1
inactive: EKVX NSCLC 25.9% | UO-31 renal 63.9% | OVCAR-5 ovarian 18.3% | OVCAR-4 ovarian 15.6% | NCI/ADR-RES ovarian 93.7%
active: SN12C renal -22.5% | ACHN renal 6% | CAKI-1 renal -6.38% | A498 renal -20.2% | CCRF-CEM leukemia 0.187% | MOLT-4 leukemia -16.8% | SR leukemia -40.3% | RPMI-8226 leukemia -41.8% | OVCAR-8 ovarian -65.5% | SK-OV-3 ovarian -12.1% | IGROV1 ovarian -59.2% | OVCAR-3 ovarian -64.2% | HS 578T breast -15.1% | T-47D breast -11.4%

O=C(CCN1C(=O)/C(=C/c2ccccc2)SC1=S)N1CCOCC1
inactive: EKVX NSCLC 82.3% | SN12C renal 81.7% | UO-31 renal 72.9% | ACHN renal 67% | CAKI-1 renal 88.2% | A498 renal 90.5% | CCRF-CEM leukemia 49.1% | MOLT-4 leukemia 89.4% | SR leukemia 65.4% | RPMI-8226 leukemia 67.7% | OVCAR-8 ovarian 99.6% | OVCAR-5 ovarian 94.8% | OVCAR-4 ovarian 101% | SK-OV-3 ovarian 98.5% | IGROV1 ovarian 88.5% | OVCAR-3 ovarian 110% | HS 578T breast 100% | NCI/ADR-RES ovarian 98.8% | T-47D breast 65.7%

O=C(O)CCCCCN1C(=O)/C(=C/c2ccc(O)c(O)c2)SC1=S
inactive: EKVX NSCLC 97% | SN12C renal 98.5% | UO-31 renal 90.4% | ACHN renal 109% | CAKI-1 renal 102% | A498 renal 101% | CCRF-CEM leukemia 105% | MOLT-4 leukemia 106% | SR leukemia 107% | RPMI-8226 leukemia 111% | OVCAR-8 ovarian 103% | OVCAR-5 ovarian 108% | OVCAR-4 ovarian 101% | SK-OV-3 ovarian 124% | IGROV1 ovarian 106% | OVCAR-3 ovarian 108% | HS 578T breast 99.6% | NCI/ADR-RES ovarian 104% | T-47D breast 98%

O=C1Nc2cc(Cl)ccc2/C1=C\c1ccc(OCc2ccc(Br)cc2F)cc1
active: EKVX NSCLC -18.9% | SN12C renal -70.1% | UO-31 renal -68.7% | ACHN renal -83% | CAKI-1 renal -77.1% | A498 renal -75.8% | RPMI-8226 leukemia -24.3% | OVCAR-8 ovarian -36.7% | OVCAR-5 ovarian 6.67% | OVCAR-4 ovarian -54.3% | IGROV1 ovarian -88.8% | OVCAR-3 ovarian -64.7% | HS 578T breast -26.1% | NCI/ADR-RES ovarian -0.106% | T-47D breast -23.9%
inactive: CCRF-CEM leukemia 12.9% | MOLT-4 leukemia 22.7% | SR leukemia 27.4%
